Source: the supplement of paper PMC10338343
± gives the standard deviation.
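Also: 1 nM active piRISC with 0.1 nM target library at 33 °C single turnover.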

What follows are sequences tested on MILI (PIWIL2) piRISC loaded with piRNA #1 (26 nt) (assay: pre-steady-state target cleavage rate (min^-1); guide: piRNA #1 5'p-UGAGGUAGUAGGUUGUAUAGUAUCCA; MIWI and MILI are mouse PIWI proteins and EfPiwi is from a freshwater sponge; tags in brackets are library labels; higher = faster piRNA-guided slicing of the target). Details: auxiliary factor: 500 nM mouse GTSF1.
Summary of the method: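 Reactions were run for 0–8 or 0–960 min at 33 °C in HEPES–potassium acetate buffer, combining 1 nM active affinity-purified piRISC with one synthetic guide, […] transcribed, DNA-blocked target RNA library and, in some cases, 500 nM GTSF1 partner protein. Sequencing of uncleaved targets followed, with normalisation to depth and to weakly complementary targets. Three trials were pooled, k3 was capped at 0.0001 min^-1, and the pre-steady-state cleavage rate was taken from a burst-and-steady-state fit.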
With “GGAGACCAUACUAUACAACCUACUACCUCA [g2:g23:cont:t1A]” the “pre-steady-state target cleavage rate” value was 0.178 ± 0.023. With GGAGACCUAUGAUAUGUUGCUUCUACCUGA the “pre-steady-state target cleavage rate” value was under 0.0001. With “GGAGACCUAUGAUAACAACCUACUACCUCC [g2:g16:cont:t1C]” the “pre-steady-state target cleavage rate” value was 0.00493 ± 0.0021. In the case of GGAGUGGAUACUAUACAACCUACACCUCA, the “pre-steady-state target cleavage rate” value is reported as 0.00292 ± 0.0021. GGAGACCUAACUAAACAACGUACUACCUCA was tested, and the “pre-steady-state target cleavage rate” value was 0.00971 ± 0.005. GGAGACCUAUGUACUACAACCUACUACCUCA was tested, and the “pre-steady-state target cleavage rate” value was 0.00901 ± 0.0026. GGAGACCUAUCUAUACAACCUACUACCCUCA was tested, and the “pre-steady-state target cleavage rate” value was 0.132 ± 0.015. In the case of GGAGACCUAUGUAUACAACCUAUCUACCUCA, the “pre-steady-state target cleavage rate” value is reported as 0.0415 ± 0.01. GGAGACCUAUGAAUACAACCUACUACCAUCA was tested, and the “pre-steady-state target cleavage rate” value was 0.00646 ± 0.0026. GGAGACCUAUGUAUACAACCUACUGACCUCA was tested, and the “pre-steady-state target cleavage rate” value was 0.0132 ± 0.0038. In the case of GGAGACCAUACUAAACAACCAACUACCUCA, the “pre-steady-state target cleavage rate” value is reported as 0.00724 ± 0.003. For GGAGACCUAUCAAUACUACCUACUACCUCA, the “pre-steady-state target cleavage rate” value was 0.0216 ± 0.0056. For “GGAGACCUAUGAAUACAACGAUGAUGGAGA [g12:g18:cont:t1A]”, the “pre-steady-state target cleavage rate” value was under 0.0001. For GGAGACCUAUGUGUACAACCUACUACCUCA, the “pre-steady-state target cleavage rate” value was 0.0178 ± 0.0035. GGAGACCUAUGAAUACAACCUAUUACCUCA was tested, and the “pre-steady-state target cleavage rate” value was 0.00604 ± 0.003. GGAGACGAUACUUUUCAACCUACUACCUCA was tested, and the “pre-steady-state target cleavage rate” value was 0.171 ± 0.011. In the case of GGAGACGAUACUAUAGAACCUACAACCUCA, the “pre-steady-state target cleavage rate” value is reported as 0.0115 ± 0.0039. GGAGACCUAUGAUAGCAACCUACUACCUCA was tested, and the “pre-steady-state target cleavage rate” value was 0.00366 ± 0.0022. In the case of GGAGACCUAUGUAUGCAACCUACUACCUCA, the “pre-steady-state target cleavage rate” value is reported as 0.0637 ± 0.0095. With GGAGACCUAACUAUACAUCCUACUACCACA the “pre-steady-state target cleavage rate” value was 0.251 ± 0.046. In the case of GGAGACCUUUCUAUACAACCUACAACCUCA, the “pre-steady-state target cleavage rate” value is reported as 0.0806 ± 0.01. In the case of GGAGACCUAUCUAUACAACCUAUUACCUCA, the “pre-steady-state target cleavage rate” value is reported as 0.0974 ± 0.01. GGAGACCUAUGUAUACACCCUACUACCUCA was tested, and the “pre-steady-state target cleavage rate” value was 0.0161 ± 0.0035. “GGAGACCUAUGAUAUGUUGGUACUACCAGA [g4:g10:cont:t1A]” was tested, and the “pre-steady-state target cleavage rate” value was under 0.0001. For GGAGACCUAUGAUAUGAAACUACUACCUCA, the “pre-steady-state target cleavage rate” value was under 0.0001. With GGAGAGGAUAGUAAACAACCUACUACCUCA the “pre-steady-state target cleavage rate” value was 0.0497 ± 0.011. GGAGACGAUAGUAUACAACCUACUUCCUCA was tested, and the “pre-steady-state target cleavage rate” value was 0.0731 ± 0.015. With GGAGACGUUACUUUACAACCUACUACCUCA the “pre-steady-state target cleavage rate” value was 0.141 ± 0.01. For GGAGACCAUACUAUACUACCUACAACCUCA, the “pre-steady-state target cleavage rate” value was 0.185 ± 0.023. In the case of GGAGACCUAUGAAUAACAACCUACUACCUCA, the “pre-steady-state target cleavage rate” value is reported as 0.00368 ± 0.0026. For GGAGACCUAUGAAUUACAACCUACUACCUCA, the “pre-steady-state target cleavage rate” value was 0.00427 ± 0.0021. For GGAGACCUAUCUAUACAACGUACUUCCUCA, the “pre-steady-state target cleavage rate” value was 0.0209 ± 0.0035. In the case of GGAGACCUUACUAUACAAGGUACUACCUCA, the “pre-steady-state target cleavage rate” value is reported as 0.0785 ± 0.0094. For GGAGACCUAUCUUUACAACCUACUACCACA, the “pre-steady-state target cleavage rate” value was 0.105 ± 0.016. GGAGAGGAUACUAUACAACCACUACCUCA was tested, and the “pre-steady-state target cleavage rate” value was 0.00782 ± 0.0025. In the case of GGAGACCUAUGUAUAGAACCUACUACCACA, the “pre-steady-state target cleavage rate” value is reported as 0.0238 ± 0.0059. With GGAGACCUAACUAAACAACCUACUACCUGA the “pre-steady-state target cleavage rate” value was 0.0558 ± 0.021. With GGAGACCAUAGUAUACAACCUACUUCCUCA the “pre-steady-state target cleavage rate” value was 0.073 ± 0.014. In the case of GGAGACCUAUCUGUACAACCUACUACCUCA, the “pre-steady-state target cleavage rate” value is reported as 0.0491 ± 0.0092. For GGAGACCUUACUAUUCAACCUUCUACCUCA, the “pre-steady-state target cleavage rate” value was 0.00471 ± 0.0024.
